One assay deals with Staphylococcus aureus. As to conditions: Concentration 32 ug.mL-1, ASSAY_TEST Inhibition of Bacterial Growth, detection method Absorption (OD600), MEDIA CAMHB, plate type 384well, NBS, CORNING #3640, time 18 hr.
The next assay has as its system Escherichia coli. As to conditions: Concentration 32 ug.mL-1, ASSAY_TEST Inhibition of Bacterial Growth, detection method Absorption (OD600), MEDIA CAMHB, plate type 384well, NBS, CORNING #3640, time 18 hr.

The structures appear in SMILES notation. Values joined by “and” are separate entries in the source; they are usually repeats but may differ in a detail not shown here. Equal entries are not always repeated. Measured potencies and affinities stand elsewhere.

Here are results for 9 molecules from ChEMBL document CHEMBL4513151, “CO-ADD screening of Institut Català d'Investigació Química (Spain) compounds”.

A word on the Inhibition: it is the change of the read-out against control, counted positive when it falls.

As for `C[C@]12CC[C@@](c3ccc(C(F)(F)F)cc3)(O1)[C@H]1C=C[C@H](OC(=O)c3ccccc3)[C@H]12`, the Inhibition with Staphylococcus aureus (32 ug/mL) is 20.36% and 17.47%; in the assay with Escherichia coli (32 ug/mL), 2.03% and 5%.
On to `C[C@]12CC[C@@H](O1)[C@H]1C=C[C@H](OC(=O)c3ccccc3)[C@H]12`, for which the figures for the Inhibition with Staphylococcus aureus and in the assay with Escherichia coli were 21.38% and 2.42%, respectively.
The corresponding values for `C=C1CC(COCc2ccc(OC)cc2)(COCc2ccc(OC)cc2)C[C@@H]1[C@@H](Nc1ccc(Br)cc1)c1ccccc1` are -1.38% and -13.28%.
As for `C[C@]12CC[C@@](C3CC3)(O1)[C@H]1C=C[C@H](OC(=O)c3ccccc3)[C@H]12`, the Inhibition in the assay with Staphylococcus aureus (32 ug/mL) is 14.3% and 9.5%; in the assay with Escherichia coli (32 ug/mL), -1.08% and -3.45%.
For `C[C@@H]1CC(=O)C=C2C(=O)[C@@H]3[C@@H](C3(C)C)[C@]21C`, the Inhibition was found to be 24.26% in the assay with Staphylococcus aureus and 3.69% with Escherichia coli.
The corresponding values for `C[C@]12CC[C@@](C3CCCC3)(O1)[C@H]1C=C[C@H](OC(=O)c3ccccc3)[C@H]12` are 23.21% and 7.38%.
The matching figures for `C=C1CC(C(=O)OC)(C(=O)OC)C[C@@H]1[C@@H](NS(=O)(=O)c1ccc(C)cc1)c1ccccc1`: 21% and -0.02%.
As for `C=C1CC(C(=O)OC)(C(=O)OC)C[C@@H]1[C@H](c1ccccc1)n1ccc2ccccc21`, the Inhibition with Staphylococcus aureus worked out at 19.16%; in the assay with Escherichia coli, 2.95%.
The corresponding values for `C=C1CC(COC)(COC)C[C@@H]1[C@@H](Nc1ccc(Br)cc1)c1ccccc1` are 4.73% and -1.74%.
